# Assay outcomes (PubChem BioAssay)
# Sampled rows, rich in hits. Any-hit rate of the full collection: about 21%.
# ELG1 DNA repair – ELG1-dependent DNA repair inhibition; HEK293T ELG1-luciferase reporter, luminescence, 16 h; DNA damage induced by 5-fluorouridine; Potency, µM (series often up to 46.1 µM), usual class: inhibitors; 330,000 compounds, 2.3% hits; also: nearly all actives have a fitted effect of over 55% in size
#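 Step one: seed 2,000 cells per well. Step two: pin-transfer compound or DMSO alongside 5-fluorouridine. Step three: incubate 16 hr, 37 °C, 5% CO2. Step four: add ONE-Glo, wait 30 min, read luminescence.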
# RORg inh – blocks mouse ROR gamma transcriptional activity; P51450; Drosophila S2 Gal4-RORgamma UAS-luciferase reporter, 20 h; Potency, µM (highest dose often 53.6 µM), usual class: inhibitors; 310,000 compounds, 5.4% hits; AID 2551; also: nearly all actives have a fitted effect of over 60% in size
# Target sequence (P51450 whole entry, looked up, the tested form may be a part): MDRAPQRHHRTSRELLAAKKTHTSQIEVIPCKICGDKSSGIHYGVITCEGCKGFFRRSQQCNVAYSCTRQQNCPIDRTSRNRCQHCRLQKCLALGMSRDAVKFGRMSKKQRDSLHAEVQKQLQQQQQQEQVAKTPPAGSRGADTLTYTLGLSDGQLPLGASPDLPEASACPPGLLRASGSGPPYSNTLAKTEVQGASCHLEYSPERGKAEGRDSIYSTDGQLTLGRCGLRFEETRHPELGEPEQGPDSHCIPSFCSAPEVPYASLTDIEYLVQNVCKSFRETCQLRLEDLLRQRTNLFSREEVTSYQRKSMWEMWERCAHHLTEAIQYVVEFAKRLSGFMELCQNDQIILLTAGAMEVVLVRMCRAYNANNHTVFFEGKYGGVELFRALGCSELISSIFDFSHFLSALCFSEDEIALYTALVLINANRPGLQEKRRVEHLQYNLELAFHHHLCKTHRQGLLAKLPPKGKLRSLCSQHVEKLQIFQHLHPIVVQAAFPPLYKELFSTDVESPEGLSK
#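 Luciferase reporter read in Schneider cells carrying Gal4-RORγ (mouse) and UAS-Photinus luciferase; cells given compound 1 h before 700 uM copper sulfate induction, then incubated 20 h at ambient temperature.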
# DT40 TDP1 no CPT – qHTS for Inhibitors of human tyrosyl-DNA phosphodiesterase 1 (TDP1): qHTS in cells in absence of CPT; DT40 Tdp1-/- hTDP1 cells, no CPT, ATP luminescence, 48 h; Potency, µM (series often up to 46.2 µM), actives largely listed as inhibitors; 420,000 compounds, 15% hits; also: nearly all actives have a fitted effect of over 55% in size
#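 No-CPT arm: Tdp1-/-;hTDP1 DT40 cells (400/well) plus compounds, incubated ≥48 hr at 37 °C. Readout CellTiter-Glo luminescence.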
# IL1B secr inh – inhibitors of inflammasome signaling (IL-1 beta secretion); activity change, % at 57.5 µM; 360,000 compounds, 4.7% hits; AID 743279; THP-1 LPS/ATP IL-1B secretion, AlphaLISA, 16 h; active compounds read low; in the data active = activity change below about -50%; inconclusive = mostly about -30% to -49%
#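 THP-1 cells pretreated 1 hr with compounds (up to 57.5 uM final), then stimulated with LPS (250 ng/mL final) plus ATP (1.25 mM final); secreted IL-1B measured by AlphaLISA after 16 hr, decreased signal indicating inhibition.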
# VP16 counter – counter-screen for ROR gamma inhibitors: Gal4-VP16 reporter. AID 2546. Drosophila S2 Gal4-VP16 UAS-luciferase, luminescence, 20 h. Potency, µM (series often up to 53.6 µM), most hits filed as inhibitors. 310,000 compounds, 3.5% hits;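 also: Gal4-VP16 expression switched on by copper sulfate through the metallothionein promoter; nearly all actives have a fitted effect of over 50% in size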
# DT40 TDP1 CPT – growth inhibition of DT40 Tdp1-/-;hTDP1 cells with camptothecin (screen for TDP1 inhibitors) | 420,000 compounds, 12% hits | chicken DT40 Tdp1-/-;hTDP1 cells + 20 nM CPT, ATP luminescence, 48 h | Potency, µM (titrated, usually from 46.2 µM), hits mostly inhibitors; also: nearly all actives have a fitted effect of over 55% in size
#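 Chicken DT40 Tdp1-/- cells stably complemented with human TDP1 were seeded at 400 cells/well in medium containing 20 nM camptothecin, exposed to pin-transferred compounds, and grown at 37 °C for at least 48 hr. Viability was read as ATP luminescence.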
# A number is an active result; . = inactive; ? = inconclusive; / = no result shown; [ ] = remark or other dose. Unless noted, calls follow the shape of the dose curve; as a rule, active = well fitted curve in the direction sought with a large enough effect; inconclusive = small, poorly fitted or top-dose-only effect, or another doubt; inactive = no such curve, though single readings can be large; an effect the other way counts as inactive or inconclusive.
SMILES,ELG1 DNA repair,RORg inh,DT40 TDP1 no CPT,IL1B secr inh,VP16 counter,DT40 TDP1 CPT
COc1cc(CN2CC(=O)N(c3ccc(C)c(Cl)c3)C2=S)cc(OC)c1OC,?,.,21µM,.,.,?
CC(=O)NCCNC(=O)CCCc1nnc2n(CC(C)C)c(=O)c3sccc3n12,/,/,.,/,/,.
Cc1ccccc1-c1noc(-c2ccc(NCC3CCCO3)c([N+](=O)[O-])c2)n1 (stereo unspecified),/,/,2.06µM,/,/,3.26µM
COCCN(C(=O)CSc1nnc(-c2ccc(F)cc2)n1N)c1c(N)n(CC(C)C)c(=O)[nH]c1=O,/,/,.,.,/,.
COCc1nnc(NC(=O)CCCOc2ccccc2)s1,.,.,.,.,.,.
O=C(NCc1n[nH]c(=O)c2ccccc12)C1CC(=O)N(c2ccc(Cl)cc2)C1 (stereo unspecified),.,/,.,.,/,?
C[C@@H]1CN([C@@H](C)CO)C(=O)CCCn2nncc2CO[C@H]1CN(C)Cc1ccc(Oc2ccccc2)cc1,/,/,16µM,.,/,?
COc1ccc(-c2nc(CN3CCN(Cc4cccc(F)c4)CC3)c(C)o2)cc1,.,?,?,?,.,?
Cc1cccc(CNC(=O)C2CCC(=O)N(CCCc3ccccc3)C2)c1 (stereo unspecified),/,/,?,.,/,?
COc1ccc(Cl)c(N2CCN(CCCNC(=O)Nc3ccc(C)cc3)CC2)c1,.,.,?,-56,.,?
CCOc1ccc(NS(=O)(=O)c2ccc(-c3cnc(C4CC4)o3)cc2)cc1,?,.,9.2µM,.,.,?
CCCCNC(=S)Nc1ccc(Cl)cc1,.,7.1µM,23µM,.,?,?
CC1Cc2ccccc2N1C(=O)CSc1nc(-c2ccccc2)cs1 (stereo unspecified),.,.,26µM,.,.,?
COc1cccc(C2(CC(=O)N3CCCOc4c(cccc4OC)C3)CC(=O)N(C)C2=O)c1 (stereo unspecified),/,/,.,/,/,.
O=C1[C@@H]2[C@@H]3C[C@@H]([C@H]4ON=C(c5ccc(Cl)cc5Cl)[C@@H]34)[C@@H]2C(=O)N1C1CCCCC1,.,?,?,-55.4,.,?
O=C(CSc1nc2c([nH]c3ccccc32)c(=O)n1-c1ccc(F)cc1)NCc1ccco1,?,.,?,.,?,?
CCCCn1c(N)c(N(C)C(=O)c2ccccc2Oc2ccccc2)c(=O)[nH]c1=O,.,/,.,.,/,.
Cc1csc2nc(COC(=O)c3ccc(NC(=O)C(C)C)cc3)cc(=O)n12,/,/,26µM,/,/,18µM
CCOc1ccc2nc(SCC(=O)NCc3ccco3)sc2c1,.,.,23µM,.,.,?
Cc1ccc(NC(=S)NCc2ccc3c(c2)OCO3)cc1C,?,13µM,?,-69,?,.
COc1cccc(Cn2c(-c3nonc3NC(C)=O)nc3ccccc32)c1,/,/,13µM,/,/,13µM
COc1ccc(C(=O)NCCCNc2nc3cc(C)cc(C)c3cc2C#N)cc1,/,/,21µM,.,/,?
CCC(C)NC(=O)C(NS(=O)(=O)c1cccc2nsnc12)c1ccccc1 (stereo unspecified),.,.,.,.,.,.
N#Cc1ccccc1OCC(=O)NNC(=O)CNC(=O)c1ccc(Br)o1,.,/,.,.,/,.
Cc1ccccc1C(=O)Nc1nc2nc(C)c(C)c(=O)n2[nH]1,/,/,.,/,/,.
SMILES,ELG1 DNA repair,RORg inh,DT40 TDP1 no CPT,IL1B secr inh,VP16 counter,DT40 TDP1 CPT
c1cn2c(-c3ccc(N4CCOCC4)cc3)cncc2n1,/,/,.,.,/,.
Cc1cc(C(=O)N/N=C/c2sccc2C)no1,?,?,.,.,?,.
O=C(c1cc(-c2cccs2)nn1-c1ccccc1)N1CCN(S(=O)(=O)c2ccccc2)CC1,.,/,18µM,.,/,?
Cc1cc(C)nc(N2C(=O)CC(C(=O)O)NC2=NCCc2c[nH]c3ccccc23)n1 (stereo unspecified),.,.,.,.,.,.
Cc1ccc(NC(=O)C(=O)NCC(c2ccc3c(c2)OCO3)N2CCOCC2)cc1C (stereo unspecified),/,/,.,/,/,.
CC(C)(C)c1cnnn1-c1ccc(C(=O)CCl)cc1,.,?,1.8µM,-106,?,1.3µM
COc1ccc(NC(=S)Nc2cccc(S(=O)(=O)N3CCCCC3)c2)cc1,.,18µM,?,.,?,?
COc1ccc(NC(=O)CN(C)C(=O)C(Sc2ccccc2)c2ccccc2)cc1 (stereo unspecified),?,/,?,.,/,16µM
COc1ccccc1CNC(=O)C(=O)NCC(c1cccs1)S(=O)(=O)c1ccccc1 (stereo unspecified),/,/,16.4µM,/,/,?
COc1ccc(OC)c2sc(NC(=O)CCSc3ccccc3)nc12,?,.,.,.,.,.
COC(Cc1ccccc1N1CCCC1=O)OC,.,.,.,.,.,.
O=C(O)CN1C(=O)C2(OCCO2)c2cc(Br)ccc21,/,/,.,.,/,.
COc1ccc(-c2nc(CN3CCN(Cc4cccc(Cl)c4)CC3)c(C)o2)cc1,?,11µM,?,.,?,?
O=C(N/N=C/c1c[nH]c2ccccc12)c1cc(-c2ccc3ccccc3c2)n[nH]1,.,?,?,-98.9,?,3.66µM
O=C1c2ccccc2C(=O)N1CCCCN(C(=O)c1ccc(Cl)s1)c1ccc(Cl)cc1,.,8.9µM,21µM,.,5µM,?
O=C1SC(Nc2ccccc2)C(=O)N1c1ccccc1 (stereo unspecified),/,/,.,/,/,.
COc1cc(OC)c(/C=C/c2cc3ccccc3c[n+]2C)c(OC)c1,/,/,1µM,/,/,0.5µM
O=C(COC(=O)c1ccccc1F)NC(=O)NC1CCCC1,.,/,.,.,/,.
Cc1ccc2cc(C#N)c(N3CCN(C(=O)c4cccs4)CC3)nc2c1,.,.[1.91 µM],21µM,.,.,?
Cc1ccnc(NC(=O)c2cccc(S(=O)(=O)N3CCCc4ccccc43)c2)c1,?,/,21µM,.,/,21µM
COCCNC(=O)C1(C)C=CCN1C(C)=O (stereo unspecified),/,.,/,/,.,/
COc1ccccc1NC(=O)C/C(C)=N/NC(=O)c1ccccn1,?,.,.,.,?,.
ON=C(CCc1ccccc1)CCc1ccccc1,/,/,.,?,/,.
COc1ccccc1N1CCN(C(c2ccccc2)c2nnnn2Cc2ccccc2)CC1 (stereo unspecified),/,/,16µM,/,/,14µM
